Source: PubChem BioAssay
Compounds with a hit are over-represented: about 12% of the library has one in this group of screens.
G9a inh: qHTS Assay for Inhibitors of Histone Lysine Methyltransferase G9a; Histone-lysine N-methyltransferase EHMT2 (Homo sapiens), Q96KQ7; G9a H3K9 monomethylation, AlphaScreen, 2 h; Potency, µM (titrated, usually from 102 µM), for inactives: at the top dose activity, negative = inhibition, hits mostly inhibitors; hit rate 8.8% among 350,000; also: % is scaled to controls: 0 for no effect and ±100 for the full control effect; nearly all actives have a fitted effect of over 75% in size
Target sequence (Q96KQ7 913-1193 limits assumed): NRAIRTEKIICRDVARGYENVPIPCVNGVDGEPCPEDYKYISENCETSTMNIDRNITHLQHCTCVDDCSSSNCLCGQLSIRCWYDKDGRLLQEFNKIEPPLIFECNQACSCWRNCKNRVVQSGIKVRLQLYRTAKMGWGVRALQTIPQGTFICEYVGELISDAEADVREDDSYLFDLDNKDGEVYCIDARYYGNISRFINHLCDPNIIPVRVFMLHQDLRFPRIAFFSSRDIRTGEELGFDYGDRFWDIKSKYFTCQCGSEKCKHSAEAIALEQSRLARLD
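G9a (20 nM) preincubated 15 min RT with compounds, then 500 nM biotinylated H3K9 peptide and 20 uM SAM added; 2 h RT reaction. Monomethyl-H3K9 product detected by AlphaScreen with anti-H3K9me1 antibody, streptavidin donor and anti-rabbit IgG acceptor beads.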
HP1b binding inh: HTS for Inhibitors of HP1-beta Chromodomain Interactions with Methylated Histone Tails. Chromobox protein homolog 1 (Homo sapiens), P83916. AlphaScreen HP1-beta / biotin-H3K9me3 peptide binding. Potency, µM (titrated, usually from 114 µM), for the others: top-dose activity change, negative = inhibition, most hits filed as inhibitors. hit rate 0.56% among 390,000. AID 540317, 2011; also: nearly all actives have a fitted effect of over 70% in size
Target sequence (P83916 whole entry, looked up): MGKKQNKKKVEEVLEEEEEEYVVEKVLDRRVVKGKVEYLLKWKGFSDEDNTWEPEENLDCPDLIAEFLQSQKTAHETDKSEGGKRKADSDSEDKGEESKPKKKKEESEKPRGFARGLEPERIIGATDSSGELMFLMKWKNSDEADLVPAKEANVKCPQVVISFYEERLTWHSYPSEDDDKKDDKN
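AlphaScreen: HP1-beta (50 nM) preformed 30 min with biotin-H3(1-18)K9me3 peptide (50 nM) in PBS pH 7.4, 0.01% Tween-20. Compound added for 30 min at RT, then streptavidin donor/nickel chelate acceptor beads (10 ug/mL) for 30 min.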
BAZ2B inh: qHTS Assay for Inhibitors of BAZ2B | AID 504333, 2011 | hit rate 4.4% among 360,000 | Potency, µM (titrated, usually from 114 µM), for inactives: at the highest dose activity change, negative = inhibition, actives largely listed as inhibitors | AlphaScreen BAZ2B-H3K14Ac peptide displacement | Bromodomain adjacent to zinc finger domain protein 2B (Homo sapiens), Q9UIF8; also: % is scaled to controls: 0 for no effect and ±100 for the full control effect; nearly all actives have a fitted effect of over 60% in size
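Inhibition is scored as reduced AlphaScreen emission. The BAZ2B/b-H3(5-23)K14Ac complex (50 nM each) in PBS pH 7.4, 0.01% Tween-20 meets compound (up to 110 uM) for 30 min at RT before bead addition.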
Sfp PPTase inh: qHTS Assay for Inhibitors of Bacillus subtilis Sfp phosphopantetheinyl transferase (PPTase) | Biochemical Sfp PPTase activity, qHTS | Potency, µM, inactives show largest response in the series, negative = inhibition, actives largely listed as inhibitors | hit rate 3.5% among 310,000 | AID 1490, 2009;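 also: the enzyme is Sfp with the accession as filed and its product quenches rhodamine fluorescence; 0% = enzyme reaction without inhibitor and -100% = no enzyme wells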
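Reaction rates are the 30-min fluorescence difference (ex 525, em 598 nm) in wells containing 15 nM Sfp, 5 uM rhodamine-CoA and 12.5 uM BHQ-2-YbbR at pH 7.6 with 10 mM MgCl2.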
TDP1 block: qHTS Assay for Inhibitors of Tyrosyl-DNA Phosphodiesterase (TDP1); hit rate 0.28% among 350,000; recombinant TDP1, AlphaScreen DNA substrate cleavage; AID 485290, 2010; Potency, µM (titrated, usually from 130 µM), for inactives: at the highest dose activity change, negative = inhibition, most hits filed as inhibitors; Tyrosyl-DNA phosphodiesterase 1 (Homo sapiens), Q9NUW8; also: % is scaled to controls: 0 for no effect and ±100 for the full control effect; nearly all actives have a fitted effect of over 40% in size
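Signal: AlphaScreen proximity between streptavidin donor and anti-FITC acceptor beads on intact substrate. Reaction: Tdp1 1 nM, substrate 15 nM final, 5 min RT after 15 min compound preincubation.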
JMJD2A Tudor: qHTS Assay for Inhibitors of JMJD2A-Tudor Domain. Lysine-specific demethylase 4A (Homo sapiens), O75164. Potency, µM (titrated, usually from 114 µM), without a hit: at the top dose activity change, negative = inhibition, most hits filed as inhibitors. AlphaScreen JMJD2A-Tudor / H3K4me3 peptide binding. AID 504339, 2011. hit rate 4.4% among 390,000; also: % is scaled to controls: 0 for no effect and ±100 for the full control effect; nearly all actives have a fitted effect of over 50% in size
Starred values were filed as active, the others as inactive; ? = inconclusive; . = no result shown; [ ] = another dose, or the depositor's remark. Calls follow the shape of the dose curve; as a rule, active = well fitted curve in the direction sought with a large enough effect; inconclusive = small, poorly fitted or top-dose-only effect, or another doubt; inactive = no such curve, though single readings can be large; an effect the other way counts as inactive or inconclusive. Potency is read from the fitted curve at half-maximal effect.

SMILES	G9a inh	HP1b binding inh	BAZ2B inh	Sfp PPTase inh	TDP1 block	JMJD2A Tudor
Cc1ccc(-c2ccc(/C=C(\C#N)C(N)=S)n2C)cc1	10µM*	-30%	?	-4%	5%	?
COc1ccc(NC(=O)N2CCCc3cc(C)ccc32)c(OC)c1	?	15%	?	3%	6%[56.1 µM]	-23%
CN(C)S(=O)(=O)c1cccc(CNCC2COc3ccccc3O2)c1 (centres undefined)	9%	50µM*	32µM*	-22%	.	18µM*
COC(=O)c1cccc(NC(=O)CSc2nc(=O)cc(N)n2-c2ccccc2)c1	?	-11%	56µM*	11%	2%	-22%
O=C(Nc1ccc(C2=NCCN2)cc1)c1ccc(C(=O)Nc2ccc(C3=NCCN3)cc2)c(Cl)c1	25µM*	?	-28%	9%	11%	56µM*
COc1ccc(NC(C)=O)cc1NC(C)C(=O)Nc1ccc(F)c(F)c1F (centres undefined)	50µM*	36%	-11%	3%	4%	-17%
N#C/C(=N\Nc1ccc(S(=O)(=O)N2CCCCC2)cc1)C(N)=S	?	?	?	?	6%	?
COc1ccc(S(=O)(=O)NCCC(=O)NC2CCCCC2C)cc1[N+](=O)[O-] (centres undefined)	.	?	.	.	18µM*	?
COc1ccccc1N1CCN(c2ccc(=O)n(CC(=O)O)n2)CC1	-29%[59 µM]	34%	.	.	-9%	-5%
S=c1[nH]nc(-c2ccc(Cl)cc2)n1CCCN1CCOCC1	40µM*	16%	6%	13%	5%	10µM*
Cc1cccc(N2C(=O)CC(Sc3ncn[nH]3)C2=O)c1 (centres undefined)	7.1µM*	?	-25%	56µM*	?	?
COc1ccccc1CN1CC(C(=O)NCc2cnn(C)c2)CCC1=O (centres undefined)	-4%	23%	2%	20%	2%	-9%
Cc1nc(NC(=O)c2ccccc2)sc1-c1csc(Nc2cccc(F)c2)n1	45µM*	.	?	1%	9%	.
COc1cc(C(=O)NC(=S)N(CCc2ccccc2)CCc2ccccc2)cc(OC)c1OC	9%[59 µM]	2%	8.9µM*	9%	12%	-24%
CN(C)c1ccc(/C=C2\C(=N)N3N=C(CC(=O)N4CCCC4)SC3=NC2=O)cc1Br	0%	49%	-5%	9%	3%	-14%
O=C(CNCc1cccc(Cl)c1)N1CCc2ccccc2C1	14µM*	-37%	56µM*	-25%	.	20µM*
N#Cc1nc(COc2ccc(Br)cc2)oc1N1CCCC1	?	?	25µM*	-4%	11%	?
CC(c1ccccc1)N1CC(C(=O)N2CCN(Cc3ccc(C#N)cc3)CC2)CC1=O (centres undefined)	-7%	23%	11%	.	-11%	-6%
C=CCN1C(=O)C(=O)N(Cc2nc3ccccc3s2)C1=O	10%	26%	1%	19%	.	-8%
CCCNC(=O)Nc1nc2ccccc2s1	8%[12.7 µM]	51%	0%	10%	.	-19%
C#Cc1nc(Nc2cccc(Cl)c2)nc(NC2CCCC2)n1	.	.	.	.	-2%	-23%
N#Cc1ccc(C(=O)Nc2ccc3c(c2)N(C2CCCC2)C(=O)c2ccccc2S3)cc1	-23%[59 µM]	19%	2%	.	6%	-29%
O=C(COc1ccc(Cl)cc1Cl)NCC1(N2CCOCC2)CCCCC1	.	24%	.	.	-2%	4%
